# Reference: PubChem BioAssay (Tox21)
# Unmarked numbers belong to inactive results. Results filed as inconclusive are left out. Entries that show only a call come without a potency. The source made the active and inactive calls. Unless noted, calls follow the shape of the full dose curve.
# Columns and labels:
# [1] = Nuclear factor erythroid 2-related factor 2/antioxidant responsive element (Nrf2/ARE) small molecule agonists: qHTS cell viability counter screen in human keratinocytes (AID 1919968; active = well fitted curve in the direction sought with a large enough effect in the repeat runs; an effect the other way counts as inactive or inconclusive; also: nearly all actives have a fitted effect of over 55% in size; also: potency is read from the fitted curve at half-maximal effect)
# Method in brief: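 HaCaT ARE reporter line, 1,500 cells/well; 5 h settle, 37 C/5% CO2; cpd in DMSO pinned; 23 h exposure; CellTiter-Fluor, 1 h; fluorescence.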
# [2] = Nuclear factor erythroid 2-related factor 2/antioxidant responsive element (Nrf2/ARE) small molecule agonists: luciferase reporter gene qHTS assay in human keratinocytes (AID 1919969); also: nearly all actives have a fitted effect of over 35% in size
# [3] = target: Gonadotropin-releasing hormone receptor (Homo sapiens) (UniProt P30968); experiment: Human gonadotropin-releasing hormone receptor (GnRHR) small molecule agonists, calcium flux assay in GnRHR-HEK293 cells (AID 1920063); also: nearly all actives have a fitted effect of over 35% in size
# Sequence of Gonadotropin-releasing hormone receptor (Homo sapiens) (P30968 whole entry, looked up): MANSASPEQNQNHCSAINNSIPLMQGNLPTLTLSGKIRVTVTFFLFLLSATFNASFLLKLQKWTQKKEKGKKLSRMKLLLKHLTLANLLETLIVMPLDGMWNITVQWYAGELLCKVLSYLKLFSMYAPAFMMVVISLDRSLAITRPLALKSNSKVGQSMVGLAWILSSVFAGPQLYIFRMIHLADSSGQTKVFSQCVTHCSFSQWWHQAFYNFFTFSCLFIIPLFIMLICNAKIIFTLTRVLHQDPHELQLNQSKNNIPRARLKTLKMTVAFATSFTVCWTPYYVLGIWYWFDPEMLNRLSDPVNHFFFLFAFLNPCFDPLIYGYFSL
# Method in brief: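 GnRHR-HEK293, 1500 cells/well, 18 h 37 C/5% CO2; Ca dye 1 h 37 C; cpd pinned (DMSO), agonist mode; kinetic FL 480/540, 3 min, 1 s reads; 15 conc, n=3.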
# [4] = target: KiSS-1 receptor (Homo sapiens) (UniProt Q969F8); experiment: Human kisspeptin (KISS1R) small molecule agonists, calcium flux assay in KISS1R-HEK293 cells (AID 1920064; active = well fitted curve in the direction sought with a large enough effect in the repeat runs; an effect the other way counts as inactive or inconclusive)
# Sequence of KiSS-1 receptor (Homo sapiens) (Q969F8 whole entry, looked up): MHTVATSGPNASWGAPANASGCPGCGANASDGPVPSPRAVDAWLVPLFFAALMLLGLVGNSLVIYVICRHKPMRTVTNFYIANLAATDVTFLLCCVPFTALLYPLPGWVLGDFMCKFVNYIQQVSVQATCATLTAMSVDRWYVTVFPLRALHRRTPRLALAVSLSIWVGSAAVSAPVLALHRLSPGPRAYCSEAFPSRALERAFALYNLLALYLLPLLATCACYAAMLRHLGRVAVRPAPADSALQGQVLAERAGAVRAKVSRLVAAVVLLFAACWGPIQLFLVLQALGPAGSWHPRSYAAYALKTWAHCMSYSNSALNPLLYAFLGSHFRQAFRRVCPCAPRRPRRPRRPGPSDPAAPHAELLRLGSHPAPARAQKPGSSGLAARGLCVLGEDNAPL
# Method in brief: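 Stable human KISS1R HEK293 line; 18 h plating, 37 C/5% CO2; calcium dye 1 h 37 C; compound pin transfer; kinetic fluorescence Ex/Em 480/540, 3 min.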
# [5] = G protein-coupled receptor (GPCR) small molecule agonists, calcium flux assay: HEK293 wild type cell line counter screen (AID 1920065)
# Method in brief: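 Kinetic fluorescence at Ex/Em 480/540, recorded every second over 3 min, served as the read-out after compound addition. Each compound was tested at 15 concentrations in triplicate on cells pre-loaded with calcium dye for 1 h.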
# [6] = p53 small molecule agonists, cell-based qHTS assay with human liver microsomes: qHTS cell viability counter screen (AID 1963579); also: nearly all actives have a fitted effect of over 45% in size
# Method in brief: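 p53RE-bla cells (4,000/well) were pre-incubated 5 h at 37 C, then given compounds in DMSO plus human liver microsomes (0.5 mg/mL final) and NADPH (0.5 mg/mL final) for 16 h at 37 C. Viability was read by CellTiter-Glo luminescence.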
# [7] = p53 small molecule agonists, cell-based qHTS assay: qHTS cell viability counter screen (AID 1963581); also: nearly all actives have a fitted effect of over 45% in size
# Method in brief: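 HCT-116 p53RE-bla cells, 4,000/well, plated 5 h before compound pin transfer; 16 h at 37 C; bla substrate 2 h RT; then CellTiter-Glo, 30 min RT, luminescence.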
# [8] = target: 5-hydroxytryptamine receptor 2A (Homo sapiens) (UniProt P28223); experiment: 5-hydroxytryptamine receptor 2A (HTR2A) small molecule antagonists, cell-based qHTS assay (AID 1963586); also: nearly all actives have a fitted effect of over 45% in size
# Sequence of 5-hydroxytryptamine receptor 2A (Homo sapiens) (P28223 whole entry, looked up): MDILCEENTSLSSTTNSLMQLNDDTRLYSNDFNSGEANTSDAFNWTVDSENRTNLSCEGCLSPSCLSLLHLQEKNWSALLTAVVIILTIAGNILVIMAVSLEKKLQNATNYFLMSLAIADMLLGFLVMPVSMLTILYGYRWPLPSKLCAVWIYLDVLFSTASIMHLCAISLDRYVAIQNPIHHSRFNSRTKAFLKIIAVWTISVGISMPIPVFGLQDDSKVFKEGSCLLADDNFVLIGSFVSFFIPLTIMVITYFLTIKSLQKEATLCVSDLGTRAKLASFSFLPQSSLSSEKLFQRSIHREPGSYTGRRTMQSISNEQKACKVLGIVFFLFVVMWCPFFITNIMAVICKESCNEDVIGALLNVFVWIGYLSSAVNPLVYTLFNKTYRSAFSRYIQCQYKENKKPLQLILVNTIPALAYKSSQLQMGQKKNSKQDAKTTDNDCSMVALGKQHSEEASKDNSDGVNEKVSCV
# Method in brief: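 Antagonist-mode intracellular calcium assay: DOI (4 nM) added after 5 min compound pre-incubation at room temperature to dye-loaded HTR2A-CHO cells. Fluorescence followed for 3 min, sampled every second.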
# [9] = target: 5-hydroxytryptamine receptor 2A (Homo sapiens) (UniProt P28223); experiment: 5-hydroxytryptamine receptor 2A (HTR2A) small molecule agonists, cell-based qHTS assay (AID 1963587); also: nearly all actives have a fitted effect of over 30% in size; also: potency is read from the fitted curve at half-maximal effect
# Method in brief: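 Kinetic calcium-flux fluorescence (2 min, 1 sec intervals) after compound addition in agonist mode. HTR2A-CHO cells were cultured 18 h, then dye-loaded 1 h at 37 C.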
# [10] = target: Muscarinic acetylcholine receptor M1 (Homo sapiens) (UniProt P11229); experiment: Cholinergic receptor muscarinic 1 (CHRM1) small molecule antagonists, cell-based qHTS assay (AID 1963588); also: nearly all actives have a fitted effect of over 40% in size
# Sequence of Muscarinic acetylcholine receptor M1 (Homo sapiens) (P11229 whole entry, looked up): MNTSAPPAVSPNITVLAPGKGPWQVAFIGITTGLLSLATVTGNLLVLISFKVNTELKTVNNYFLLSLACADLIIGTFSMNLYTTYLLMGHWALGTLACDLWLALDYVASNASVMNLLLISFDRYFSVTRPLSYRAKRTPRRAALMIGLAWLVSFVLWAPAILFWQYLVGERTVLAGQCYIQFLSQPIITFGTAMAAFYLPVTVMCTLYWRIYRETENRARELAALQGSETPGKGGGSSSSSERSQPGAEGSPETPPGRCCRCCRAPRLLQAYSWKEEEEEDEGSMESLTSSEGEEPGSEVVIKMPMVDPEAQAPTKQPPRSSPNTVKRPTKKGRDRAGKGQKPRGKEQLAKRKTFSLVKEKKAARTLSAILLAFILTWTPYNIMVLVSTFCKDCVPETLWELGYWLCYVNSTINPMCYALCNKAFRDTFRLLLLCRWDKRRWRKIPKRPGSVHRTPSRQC
# Method in brief: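 CHRM1-CHO calcium-flux assay, antagonist mode. Cells were seeded 18 h, dye-loaded 1 h at 37 C and given compound for 5 min at RT, then acetylcholine was added at 50nM. FDSS fluorescence was read 3 min; 15 concentrations, three runs.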
# [11] = target: Muscarinic acetylcholine receptor M1 (Homo sapiens) (UniProt P11229); experiment: Cholinergic receptor muscarinic 1 (CHRM1) small molecule agonists, cell-based qHTS assay (AID 1963589); also: nearly all actives have a fitted effect of over 35% in size
# Method in brief: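 Human M1 in stable CHO line; 18 h plating, 1 h dye load 37 C; cpd added (agonist mode); Ca2+ fluorescence kinetic read, 1 s intervals; 15 conc, 3 runs.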
# [12] = cAMP Responsive Elements (CRE) small molecule agonists, cell-based qHTS assay (AID 1963590)
# Method in brief: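 HEK 293T CRE-bla, 2,000 cells/well, 18 h preincubation 37 C/5% CO2; cpds (DMSO) pinned, 3 h; LiveBLAzer B/G FRET substrate, 2 h RT.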
# [13] = cAMP Responsive Elements (CRE) small molecule antagonists, cell-based qHTS assay (AID 1963591; active = well fitted inhibition curve with a large enough effect in the signal ratio in the repeat runs, not every such curve was filed as active; the % refers to the signal ratio)
# Method in brief: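 Beta-lactamase reporter read by FRET substrate (LiveBLAzer B/G) after 2 h at room temperature. CRE-bla HEK293T cells had received compound plus 0.25 uM (final) NKH477 for 3 h at 37 °C.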
# [14] = target: Beta-2 adrenergic receptor (Homo sapiens) (UniProt P07550); experiment: Adrenergic beta2 receptor (ADRB2) small molecule antagonists, cell-based qHTS assay (AID 1963592); also: series mostly up to about 92 µM; nearly all actives have a fitted effect of over 50% in size
# Sequence of Beta-2 adrenergic receptor (Homo sapiens) (P07550 whole entry, looked up): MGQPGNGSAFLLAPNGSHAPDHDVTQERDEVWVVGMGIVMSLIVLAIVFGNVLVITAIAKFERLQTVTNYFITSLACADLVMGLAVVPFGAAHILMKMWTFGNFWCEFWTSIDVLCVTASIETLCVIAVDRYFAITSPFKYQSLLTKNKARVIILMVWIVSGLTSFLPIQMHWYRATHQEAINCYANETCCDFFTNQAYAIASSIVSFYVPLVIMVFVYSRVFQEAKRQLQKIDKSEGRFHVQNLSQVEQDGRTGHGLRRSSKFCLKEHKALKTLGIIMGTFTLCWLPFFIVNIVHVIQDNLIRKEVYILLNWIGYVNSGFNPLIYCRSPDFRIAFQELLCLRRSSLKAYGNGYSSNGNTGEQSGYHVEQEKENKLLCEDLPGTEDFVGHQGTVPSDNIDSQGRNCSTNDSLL
# Method in brief: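 Cells (CHO, stable ADRB2 overexpression) incubated 18-20hr at 37C; compounds added from DMSO; agonist mix (1nM isoproterenol, 100uM IBMX, 25uM Ro-20-1724) added; 0.5hr RT; d2-cAMP and anti-cAMP-cryptate added; 1hr RT; 665/615 nm read.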
# [15] = target: D(2) dopamine receptor (Homo sapiens) (UniProt P14416); experiment: Dopamine D2 receptor (DRD2) small molecule agonists, cell-based qHTS assay (AID 1963594); also: nearly all actives have a fitted effect of over 35% in size; also: potency is read from the fitted curve at half-maximal effect
# Sequence of D(2) dopamine receptor (Homo sapiens) (P14416 whole entry, looked up): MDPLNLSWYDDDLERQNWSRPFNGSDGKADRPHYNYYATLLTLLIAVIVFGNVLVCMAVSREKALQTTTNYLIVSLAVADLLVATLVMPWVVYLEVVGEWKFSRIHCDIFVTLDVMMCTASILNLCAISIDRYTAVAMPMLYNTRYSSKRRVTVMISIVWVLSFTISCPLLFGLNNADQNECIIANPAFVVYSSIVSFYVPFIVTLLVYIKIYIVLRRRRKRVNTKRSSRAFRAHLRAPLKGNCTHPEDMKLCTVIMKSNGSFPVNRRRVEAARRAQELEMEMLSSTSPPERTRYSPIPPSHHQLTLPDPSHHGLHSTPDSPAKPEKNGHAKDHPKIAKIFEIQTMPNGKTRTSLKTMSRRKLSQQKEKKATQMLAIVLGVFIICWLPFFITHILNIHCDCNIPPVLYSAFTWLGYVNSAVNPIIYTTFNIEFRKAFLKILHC
# Method in brief: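 cAMP accumulation in DRD2-HEK293 cells measured by HTRF after 1 h detection; compounds added 10 min before NKH477 (200nM […]) forskolin-analogue stimulation, 30 min at room temperature, with Ro20-1724 present at 0.1 mM final.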
# [16] = target: D(2) dopamine receptor (Homo sapiens) (UniProt P14416); experiment: Dopamine D2 receptor (DRD2) small molecule antagonists, cell-based qHTS assay (AID 1963595; active = well fitted inhibition curve with a large enough effect in the signal ratio in the repeat runs, with a control signal flat; the % refers to the signal ratio)
# Method in brief: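 Stable D2 receptor HEK293 line, 24 h after seeding. Compound preincubated 10 min, then quinpirole (12 nM) with forskolin analogue NKH477 (200 nM), 30 min, room temperature. Detection by time-resolved FRET of cAMP.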
# [17] = p53 small molecule agonists, cell-based qHTS assay with rat liver microsomes: qHTS cell viability counter screen (AID 1963580); also: nearly all actives have a fitted effect of over 45% in size
# Method in brief: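 HCT-116 p53RE-bla, 4,000 cells/well, 5 h pre-incubation; cpd + rat liver microsomes 0.5 mg/mL + NADPH 0.5 mg/mL (final); 16 h, 37 C; CellTiter-Glo, 30 min RT; luminescence.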
# [18] = target: Beta-2 adrenergic receptor (Homo sapiens) (UniProt P07550); experiment: Adrenergic beta2 receptor (ADRB2) small molecule agonists, cell-based qHTS assay (AID 1963593);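 also: CHO cells stably overexpressing human ADRB2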
# Method in brief: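 CHO cells stably over-expressing ADRB2 were plated overnight at 37C, then dosed with compounds plus a stimulation mix containing 100uM IBMX and 25uM Ro-20-1724 for 0.5hr at room temperature. cAMP was measured by HTRF competition, 1hr.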
structure (smiles),measurement,setting,value
OC1CCCCC1c1ccccc1 (configuration not stated),Potency,[1],inactive
same,Potency,[2],inactive
same,Potency,[3],inactive
same,Potency,[4],inactive
same,Potency,[5],inactive
same,Potency,[6],inactive
same,Potency,[7],inactive
same,Potency,[8],inactive
same,Potency,[9],inactive
same,Potency,[10],inactive
same,Potency,[11],inactive
same,Potency,[12],inactive
same,Potency,[13],inactive
same,Potency,[14],inactive
same,Potency,[15],inactive
same,Potency,[16],inactive
O=C(O)[C@@H]1CSCN1,Potency,[1],inactive
same,Potency,[2],inactive
same,Potency,[3],inactive
same,Potency,[4],inactive
same,Potency,[5],inactive
same,Potency,[6],inactive
same,Potency,[17],inactive
same,Potency,[9],inactive
same,Potency,[10],inactive
same,Potency,[11],inactive
same,Potency,[12],inactive
same,Potency,[14],inactive
same,Potency,[18],inactive
same,Potency,[15],inactive
same,Potency,[16],inactive
O=[N+]([O-])c1ccc(Cl)cc1Cl,Potency,[1],inactive
same,Potency,[2],inactive
same,Potency,[3],inactive
same,Potency,[4],inactive
same,Potency,[5],inactive
same,Potency,[6],inactive
same,Potency,[7],inactive
same,Potency,[8],inactive
same,Potency,[9],inactive
same,Potency,[10],inactive
same,Potency,[11],inactive
same,Potency,[12],inactive
same,Potency,[13],inactive
same,Potency,[14],inactive
same,Potency,[18],inactive
same,Potency,[15],inactive
same,Potency,[16],inactive
Cc1cccc(C(=O)O)c1O,Potency,[1],inactive
same,Potency,[2],inactive
same,Potency,[3],inactive
same,Potency,[4],inactive
same,Potency,[5],inactive
same,Potency,[6],inactive
same,Potency,[7],inactive
same,Potency,[9],inactive
same,Potency,[10],inactive
same,Potency,[11],inactive
same,Potency,[12],inactive
same,Potency,[13],inactive
same,Potency,[14],inactive
same,Potency,[18],inactive
same,Potency,[15],inactive
same,Potency,[16],inactive
CC(C)[C@H]1CC[C@H](C)C[C@@H]1O,Potency,[1],inactive
same,Potency,[2],inactive
same,Potency,[3],inactive
same,Potency,[4],inactive
same,Potency,[5],inactive
same,Potency,[6],inactive
same,Potency,[17],inactive
same,Potency,[8],inactive
same,Potency,[10],inactive
same,Potency,[11],inactive
same,Potency,[12],inactive
same,Potency,[13],inactive
same,Potency,[14],inactive
same,Potency,[18],inactive
same,Potency,[15],57.9 µM (active)
same,Potency,[16],inactive
CCO[Si](CCCSSSSCCC[Si](OCC)(OCC)OCC)(OCC)OCC,Potency,[1],61.2 µM (active)
same,Potency,[2],inactive
same,Potency,[3],inactive
same,Potency,[4],inactive
same,Potency,[5],inactive
same,Potency,[6],inactive
same,Potency,[7],inactive
same,Potency,[8],inactive
same,Potency,[9],49 µM (active)
same,Potency,[10],inactive
same,Potency,[11],inactive
same,Potency,[14],inactive
same,Potency,[15],inactive
same,Potency,[16],inactive
CCCCOCC(C)OCC(C)O (configuration not stated),Potency,[1],inactive
same,Potency,[2],inactive
same,Potency,[3],inactive
same,Potency,[4],inactive
same,Potency,[5],inactive
same,Potency,[6],inactive
same,Potency,[7],inactive
same,Potency,[8],inactive
same,Potency,[9],inactive
same,Potency,[10],inactive
same,Potency,[11],inactive
same,Potency,[12],inactive
same,Potency,[13],inactive
same,Potency,[14],inactive
same,Potency,[18],inactive
same,Potency,[15],inactive
NCCNC(=O)c1ccc(Cl)cn1,Potency,[1],inactive
same,Potency,[2],inactive
same,Potency,[3],inactive
same,Potency,[4],inactive
same,Potency,[5],inactive
same,Potency,[6],inactive
same,Potency,[17],inactive
same,Potency,[8],inactive
same,Potency,[10],inactive
same,Potency,[11],inactive
same,Potency,[13],inactive
same,Potency,[14],inactive
same,Potency,[18],inactive
same,Potency,[15],inactive
same,Potency,[16],inactive
O=C(O)CN(CCOCCOCCN(CC(=O)O)CC(=O)O)CC(=O)O,"activity change, negative = cytotoxicity",[1],-7.96% [at 0.349 µM]
same,"activity, positive = activation",[2],-0.157% [at 0.349 µM]
same,activity change,[3],"0.537% [at 0.217 µM, stronger effect = higher value]"
same,activation,[4],-1.47% [at 0.29 µM]
same,activation,[5],-0.598% [at 0.217 µM]
same,"activity change, negative = cytotoxicity",[6],0.622% [at 0.249 µM]
same,"activity change, negative = cytotoxicity",[7],-15.2% [at 0.249 µM]
same,"activity, negative = inhibition",[10],-20.9% [at 0.232 µM]
same,activation,[11],-0.0666% [at 0.29 µM]
same,activation,[12],-1.26% [at 0.349 µM]
same,"activity change, negative = inhibition",[13],0.383% [at 0.349 µM]
same,"activity change, negative = inhibition",[14],0.881% [at 0.349 µM]
same,activation,[18],0.525% [at 0.349 µM]
same,"activity change, negative = inhibition",[16],-1.35% [at 0.348 µM]
Cc1ccc(Nc2c(F)cccc2Cl)c(CC(=O)O)c1,Potency,[1],inactive
same,Potency,[2],inactive
same,Potency,[3],inactive
same,Potency,[4],inactive
same,Potency,[5],inactive
same,Potency,[6],inactive
same,Potency,[7],inactive
same,Potency,[8],inactive
same,Potency,[9],inactive
same,Potency,[10],inactive
same,Potency,[11],inactive
same,Potency,[12],inactive
same,Potency,[13],inactive
same,Potency,[14],inactive
same,Potency,[15],inactive
same,Potency,[16],inactive
CCOc1ccc(C(=O)OCCN(CC)CC)cc1,Potency,[1],inactive
same,Potency,[2],inactive
same,Potency,[3],inactive
same,Potency,[4],inactive
same,Potency,[5],inactive
same,Potency,[6],inactive
same,Potency,[7],inactive
same,Potency,[8],inactive
same,Potency,[9],inactive
same,Potency,[10],inactive
same,Potency,[11],inactive
same,Potency,[12],inactive
same,Potency,[13],inactive
same,Potency,[14],inactive
same,Potency,[18],inactive
same,Potency,[15],inactive
same,Potency,[16],inactive
